Measured values published in PubChem BioAssay (Tox21).
Results filed as inconclusive are left out. Where a call stands in place of a potency, no number is given. Active and inactive are the calls of the source. Calls follow the shape of the dose curve; as a rule, active = well fitted cell-killing curve with a large enough effect in the repeat runs; inconclusive = weak or mixed curves, or effect the other way; inactive = flat fitted curve, though single readings scatter.

Legend:
[1] = cAMP Responsive Elements (CRE) small molecule antagonists, cell-based qHTS assay: qHTS cell viability counter screen (AID 2060913); also: nearly all actives have a fitted effect of over 40% in size
Method in brief: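 Cytotoxicity read in the same wells as the CRE-bla HEK293T antagonist assay: after 3 h compound with 0.25 uM NKH477 final and 2 h beta-lactamase substrate, CellTiter-Glo luminescence measured.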

[2] = cAMP Responsive Elements (CRE) small molecule agonists, cell-based qHTS assay: qHTS cell viability counter screen (AID 2060914);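 also: viability read after 3 h of compound exposure; nearly all actives have a fitted effect of over 50% in size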
Method in brief: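 CRE-bla HEK 293T cells, plated 18 h at 37 °C, were exposed to compounds for 3 h at 37 °C/5% CO2. Viability was then measured in the same wells by CellTiter-Glo luminescence after 30 min at room temperature.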

Structure (SMILES) | Potency [1] | Potency [2]
CC(C)CC(=O)O | inactive | inactive
Cc1cnc(NS(=O)(=O)c2ccc(N)cc2)nc1 | inactive | inactive
O=C(O)CC(C(=O)O)S(=O)(=O)O (stereo not drawn) | inactive | inactive
Nc1cc(S(=O)(=O)O)cc2cc(S(=O)(=O)O)cc(O)c12 | inactive | inactive
NNC(=O)CCCCC(=O)NN | inactive | inactive
CCC(=O)c1ccc2c(c1)N(CCCN(C)C)c1ccccc1S2 | inactive | inactive
CCCCCCCCCCCCN(CCCCCCCCCCCC)CCCCCCCCCCCC | inactive | inactive
CCN1CCCC1=O | inactive | inactive
CCCCCCCCCCCCCCCCCC(=O)OCCCCCCCCCCCCCC(C)C | inactive | inactive
OC(CCN1CCCCC1)(c1ccccc1)C1CC2C=CC1C2 (stereo not drawn) | inactive | inactive
O=c1[nH]nc(-c2ccc([N+](=O)[O-])o2)o1 | inactive | inactive
CCCCCSCCCCC | inactive | inactive
CCOC(=O)CS | inactive | inactive
CC(C)(Sc1cc(C(C)(C)C)c(O)c(C(C)(C)C)c1)Sc1cc(C(C)(C)C)c(O)c(C(C)(C)C)c1 | inactive | inactive
CC(C)=CCC/C(C)=C/COC=O | inactive | inactive
C1CC(COCC2CO2)CCC1COCC1CO1 (stereo not drawn) | inactive | inactive
O=C(c1ccccc1)C1CCC1 | inactive | inactive
CC(C)(C)C(=O)OCOC(=O)[C@@H]1N2C(=O)[C@@H](NC(=O)[C@H](N)c3ccccc3)[C@H]2SC1(C)C | inactive | inactive
CC(C)NCC(O)COc1cccc2[nH]ccc12 (stereo not drawn) | inactive | inactive
CCCCOCC(C)O (stereo not drawn) | inactive | inactive
COC(=O)CCCCC(=O)O | inactive | inactive
O=C(OCCCCCCOC(=O)c1ccccc1)c1ccccc1 | inactive | inactive
O=C(O)C(Cc1cc(I)c(O)c(I)c1)c1ccccc1 (stereo not drawn) | inactive | inactive
COC(C)COC(C)COC(C)CO (stereo not drawn) | inactive | inactive
C=CCOC(=O)CCCCCCCC | inactive | inactive

Structure (SMILES) | Potency [1] | Potency [2]
NS(=O)(=O)c1cc2c(cc1Cl)NCNS2(=O)=O | inactive | inactive
C[C@]12C=CC(=O)C=C1CC[C@@H]1[C@@H]2[C@@H](O)C[C@@]2(C)[C@H]1CC[C@]2(O)C(=O)CO | inactive | inactive
CC(=O)OCC1=C(C(=O)O)N2C(=O)[C@@H](NC(=O)Cc3cccs3)[C@H]2SC1 | inactive | inactive
CCCC/C=C/CCCCO | inactive | inactive
CC(=O)c1ccc([N+](=O)[O-])cc1 | inactive | inactive
NC1CCCCC1 | inactive | inactive
C=CC/C=C/C/C=C/C/C=C/C | inactive | inactive
CCN(CC)C(=O)C1CN2CCc3cc(OC)c(OC)cc3C2CC1OC(C)=O (stereo not drawn) | inactive | inactive
CC(=O)c1ccccn1 | inactive | inactive
O=c1[nH]cccc1O | inactive | inactive
CC(O)C1CCCCC1 (stereo not drawn) | inactive | inactive
CC(C)c1ccccc1N | inactive | inactive
CCCCC(CC)COC(=O)COc1cc(Cl)c(Cl)cc1Cl (stereo not drawn) | inactive | inactive
O=C(Nc1ccc([N+](=O)[O-])cc1)Nc1ccc([N+](=O)[O-])cc1 (tested in a mixture with another compound) | inactive | inactive
CCC(=O)c1ccc(O)cc1 | inactive | inactive
CN(C)C | inactive | inactive
CCOC(=O)COC(=O)c1ccccc1C(=O)OCC | inactive | inactive
CCCCCOC(=O)c1ccc(O)cc1 | inactive | inactive
Nc1ccc(Cl)cc1Cl | inactive | inactive
COc1ccc2c(c1)C(=O)N(CCc1ccc(S(=O)(=O)NC(=O)NC3CCCCC3)cc1)C(=O)C2(C)C | inactive | inactive
CCOC(=O)OC(C)OC1=C(C(=O)Nc2ccccn2)N(C)S(=O)(=O)c2ccccc21 (stereo not drawn) | inactive | inactive
CSc1nc(NC2CC2)nc(NC(C)(C)C)n1 | inactive | inactive
O=C1CCC(C2CCCCC2)CC1 | inactive | inactive
CCCCC1(COC(=O)CCC(=O)O)C(=O)N(c2ccccc2)N(c2ccccc2)C1=O | inactive | inactive
